# In the library only some 2.2% were active in any assay of this set; here they are far more common.
# BRCA1 expr act – increases BRCA1 expression; MCF7-BRCA1-FFLuc reporter, luminescence, 48 h; response scale: scaled: vehicle 0%, 10 µM genistein 100%; Potency, µM (doses to about 46.1 µM), actives largely listed as activators; 380,000 tested, 1.1% active; note: nearly all actives have a fitted effect of over 80% in size
#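 First, MCF7-BRCA1-FFLuc cells (2000/well) attach for 2 h; next, compounds are pin-added and incubated 48 h at 37 °C; finally, luciferase reagent is added and luminescence read after 15 min.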
# Giardia killer – Giardia lamblia killing; Giardia lamblia trophozoite viability; activity change, % at 7.66 µM, hits read low; 340,000 tested, 0.15% active; in the data active = activity change below about -80%; inconclusive = between about -30% and that limit;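 note: parasites exposed to compound for two days anaerobically before the ATP read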
#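 Luminescent ATP signal served as the viability read-out, measured 15-30 min after adding ATP detection reagent to trophozoites that had been incubated with compounds for 48 hrs at 37 deg C anaerobically at 100 cells/well.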
# mIDH1 inhibitor – human IDH1 R132H inhibition | IDH1-R132H enzyme, NADPH consumption, diaphorase/resazurin fluorescence | 390,000 tested, 0.093% active | Potency, µM (series often up to 76.6 µM), hits mostly inhibitors; note: nearly all actives have a fitted effect of over 65% in size
# Target sequence (O75874 whole entry R132H, stated change not applied): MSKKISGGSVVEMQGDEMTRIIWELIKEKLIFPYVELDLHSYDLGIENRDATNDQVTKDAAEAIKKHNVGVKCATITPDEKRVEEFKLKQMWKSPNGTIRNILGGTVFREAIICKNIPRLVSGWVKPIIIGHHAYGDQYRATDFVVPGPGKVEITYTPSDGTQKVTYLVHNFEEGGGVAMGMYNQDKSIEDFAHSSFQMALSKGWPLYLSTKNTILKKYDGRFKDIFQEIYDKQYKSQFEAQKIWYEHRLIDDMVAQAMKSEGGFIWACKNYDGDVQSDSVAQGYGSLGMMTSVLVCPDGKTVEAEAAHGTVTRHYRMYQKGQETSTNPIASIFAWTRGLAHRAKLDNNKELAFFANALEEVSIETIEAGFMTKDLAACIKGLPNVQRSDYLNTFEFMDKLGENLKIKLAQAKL
#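 IDH1-R132H (0.5 ug/mL) preincubated 30 min with compound, then NADPH (0.016 mM) and alpha-KG (2 mM) added; 80 min at RT, pH 7.5. Remaining NADPH coupled via diaphorase/resazurin to fluorescence (540/590 nm); concentration-response curves normalized to no-enzyme control.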
# rTrxR1 inhibitor – rat TrxR1 inhibition; recombinant rTrxR1, NADPH fluorescence consumption, selenite substrate; Potency, µM (highest dose often 114 µM), hits mostly inhibitors; 390,000 tested, 1% active; AID 588453; note: nearly all actives have a fitted effect of over 65% in size
#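 Rat TrxR1 (90 nM in the dispensed reagent) was pre-reduced with 400 uM NADPH for 5 min at room temperature, then incubated with compound for 15 min. After 400 uM selenite was added, NADPH fluorescence (Ex 340/Em 450 nm) was followed for 8 min.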
# IL-2 act – IL-2 activation; IL-2 activation reporter assay, cell-based qHTS; stimulated with anti-CD3/CD4/CD28 beads; in transgenic mouse T cells; activation, % (series mostly up to about 46 µM); 360,000 tested, 0.065% active; in the data active = activation above about 50%; inconclusive = mostly about 30% to 49%
#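 Screening format: compound pinned onto unstimulated transgenic mouse T cells, 60 min incubation, then anti-CD3/anti-CD4/anti-CD28 bead stimulation for 18 hours at 37 degrees C, followed by EGFP and DsRed detection.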
# TrxR1 substrate – substrates of rat thioredoxin reductase 1; Potency, µM (titrated, usually from 114 µM); AID 588456; purified TrxR1 substrate turnover, NADPH consumption readout; 390,000 tested, 0.01% active; note: nearly all actives have a fitted effect of over 50% in size
#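 Rat TrxR1, dispensed at 90 nM, was prereduced with 400 uM NADPH (final) for 5 min at ~22 deg C, then incubated with compound 15 min before 400 uM selenite. A first-read NADPH fluorescence drop versus no-compound background flagged substrates.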
# Numbers stand for hits; . = inactive; ? = inconclusive; / = no result given; [ ] = another dose, or the depositor's remark. Unless noted, calls come from the whole dose curve; as a rule, active = well fitted curve in the direction sought with a large enough effect; inconclusive = small, poorly fitted or top-dose-only effect, or another doubt; inactive = no such curve, though single readings can be large; an effect the other way counts as inactive or inconclusive.
SMILES,BRCA1 expr act,Giardia killer,mIDH1 inhibitor,rTrxR1 inhibitor,IL-2 act,TrxR1 substrate
COc1ccccc1OCCNC(=O)c1ccc2c(c1)CCC2,11µM,.,.,.,.,.
O=S(=O)(Nc1cc(Sc2cccc3cccnc23)c(O)c2ccccc12)c1ccc(F)cc1,.,-98,.,22µM,.,.
COc1ccc2nc(NC(=O)C3CCN(C(=O)c4ccco4)CC3)sc2c1,13µM,.,.,.,.,.
Cc1ccc(C)c(Cn2c(C3CC(=O)N(c4ccccc4C)C3)nc3ccccc32)c1 (configuration not stated),.,/,.,.,/,.
COc1cc(OC)c(OC)cc1/C=C/c1cc[n+](C)c2ccccc12,.,/,/,.,/,.
CCC1Oc2ccccc2N(CC(=O)NCc2ccccc2)C1=O (configuration not stated),/,/,.,.,/,.
Cc1cc(C)n(-c2nc(NC(C)C)nc(NC(C)(C)C)n2)n1,.,.,/,.[0.0914 µM],/,.[0.0914 µM]
O=C(N[C@@H](Cc1ccccc1)C(=O)CCl)OCc1ccccc1,.,.,.,21.2µM,.,.
O=C(CCCN1CCOCC1)c1ccc2c(c1)OCCO2,?,.,.,.,.,.
CN(C)CCCN(C(=O)c1ccc([N+](=O)[O-])o1)c1nc2cc3c(cc2s1)OCO3,.,?,.,50µM,.,.
OCCc1ccc(NCCc2cccs2)cc1,8.91µM,/,/,/,.,/
CCn1c(CN2CCCCC2)nc2cc(NC(=O)COc3ccc(C(C)(C)C)cc3)ccc21,/,/,.,.,/,.
CN(CCc1ccccc1)C(=O)c1cc(COc2ccc(F)cc2Cl)on1,13µM,.,.,.,.,.
CNc1ccc(/C=C(\C#N)C(=O)Nc2ccccn2)cc1[N+](=O)[O-],.,.,.,.,87,.
Cc1ccc(OCc2cc(C(=O)NC(C)Cc3cnccn3)no2)cc1C (configuration not stated),.,.,.,.,.,.
CCc1cccc(-n2c(=O)c3cccnc3n2CC(=O)NCc2ccccc2Cl)c1,/,/,.,.,/,.
COc1ccccc1Cc1nc(-c2ccncc2)no1,.,.,.,.,.,.
Cc1ccc(-c2ccccc2NC(=O)CCl)o1,.,.,.,.,.,.
CCC(C)c1ccc(O)c(NC(=O)c2cccnc2)c1 (configuration not stated),.,.,.,.,.,.
O=C(CSc1nccn1-c1ccccc1)Nc1nc2ccccc2s1,11µM,/,.,.,/,.
COc1cccc(CNC(=O)c2ccc3c(c2)nnn3C2CCCC2)c1,.,/,.,.,/,.
Nn1c(Nc2ccccc2)nc2ccccc21,10µM,.,.,.,.,.
Cn1cnc(Sc2ncnc3nc[nH]c23)c1[N+](=O)[O-],.,.,.,.,.,.
CCOc1cc(/C=C(\C#N)C(=O)Nc2cccc(C(=O)O)c2)ccc1OCc1ccccc1Cl,.,.,33µM,.,.,.
O=C(COC(=O)Cn1cnc2ccccc21)Nc1ccc2c(c1)C(=O)c1ccccc1C2=O,8.9µM,.,.,.,.,.
SMILES,BRCA1 expr act,Giardia killer,mIDH1 inhibitor,rTrxR1 inhibitor,IL-2 act,TrxR1 substrate
Cc1ccc(-c2nc(SCC(=O)NCC3CCCO3)c3c(=O)n(C)c(=O)n(C)c3n2)cc1 (configuration not stated),/,/,.,.,/,.
O=[N+]([O-])c1nn(-c2ccc3c(c2)OCCO3)n(O)c1=NC1CCN(Cc2ccccc2)CC1,.,-82.3,.,.,.,.
COCCSc1nnc(NC(=O)C(C)(C)C)s1,5.6µM,.,.,.,.,.
Cc1cc2c(n1-c1ccc(C(=O)NCC(C)c3ccccc3)cc1)CCCC2 (configuration not stated),/,/,.,?,/,.
CCC(C)c1ccc(NC(=O)c2cccnc2)cc1 (configuration not stated),3.55µM,.,.,.,.,.
COc1ccccc1NC(=O)C(Cc1ccccc1)NS(=O)(=O)c1cccc2nsnc12 (configuration not stated),/,/,.,.,/,.
